Assay results from PubChem BioAssay (Tox21).
Records with an inconclusive call do not appear. A number with no mark means an inactive call. Calls follow the shape of the dose curve; as a rule, active = well fitted cell-killing curve with a large enough effect in the repeat runs; inconclusive = weak or mixed curves, or effect the other way; inactive = flat fitted curve, though single readings scatter. Where a SMILES comes first, the peptide text is derived from it.

Experiment: qHTS assay to identify small molecule agonists of the TGF-beta/Smad signaling pathway - cell viability counter screen (AID 1346829); also: top concentration of the series differs between compounds; nearly all actives have a fitted effect of over 45% in size
Settings: SBE-bla HEK293T viability, CellTiter-Glo luminescence, 5 h; series mostly up to 76.8 µM; activity change, negative = cytotoxicity: at the top concentration
From the text: National Center for Advancing Translational Sciences [NCATS]
NIH Chemical Genomics Center [NCGC]
U.S. Environmental Protection Agency [EPA]
National Institutes of Environmental Health Sciences [NIEHS]
National Toxicology Program [NTP]
U.S. Food and Drug Administration [FDA]
Transforming growth factor beta (TGF-beta) superfamily consists of a large number of structurally related dimeric proteins that act as hormones or local mediators in regulating a wide range of biological functions. This superfamily includes TGF-betas themselves, the bone morphogenetic proteins (BMPs) and the activins. These ligands induce oligomerization of serine/threonine receptor kinases and phosphorylate the cytoplasmic signaling molecules of Smad protein family. CellSensor SBE-bla HEK 293T cell line (Life Technologies, Carlsbad, CA), responsive to TGF-beta was used to screen Tox21 10K compound library for identification of agonists/antagonists of the Smad signaling pathway. This cell line contains a beta-lactamase reporter gene under control of the Smad binding element (SBE) stably integrated into HEK 293T cells. Also cytotoxicity of the compounds was tested in parallel by measuring the cell viability using CellTiter-Glo assay system in the same wells.
Tox21 Assay Protocol Summary:
SBE-bla HEK 293T cells were dispensed at 4,000/well in 6 uL of assay medium into black wall/clear-bottom 1536-well plates using a Multidrop Combi (ThermoFisher Scientific, Waltham, MA) dispenser. After the assay plates were incubated at 37 C and 5% CO2 for an overnight, 23 nL of compounds dissolved in DMSO, positive controls or DMSO only was transferred to the assay plate by a Pintool station (Kalypsys, San Diego, CA). The assay plates were incubated at 37 C and 5% CO2 for 5 hr. One uL of LiveBLAzer B/G FRET substrate (Life Technologies) was added using a Flying Reagent Dispenser (FRD, Aurora Discovery, San Diego, CA) and the plates were incubated at room temperature for 2 hr. Fluorescence intensity (405 nm excitation, 460 nm and 530 nm emissions) was measured using an Envision plate reader (PerkinElmer, Shelton, CT). For cytotoxicity read, 4 uL of CellTiter-Glo reagent (Promega Corporation, Madison, WI) was added to each well of the assay plates using FRD. After 30min incubation at room temperature, the luminescence intensity was measured using ViewLux plate reader (PerkinElmer).
% is scaled to controls: 0 for no effect and ±100 for the full control effect.

Compound | activity change, negative = cytotoxicity
CN(C)C(C)(C)CO | -0.244%
CCn1cc(C(=O)O)c(=O)c2cnc(N3CCCC3)nc21 | 3.95% [at 6.97 µM]
CC(C)COC(=O)c1ccccc1 | -0.227%
OC1(c2ccc(Cl)cc2)CCNCC1 | 1.38% [at 35.3 µM]
CNCCS(=O)(=O)O | -2.91%
CN1C[C@@H]2C[C@H]1CN2c1cc2c(cc1F)c(=O)c(C(=O)O)cn2C1CC1 | 2.12% [at 15.8 µM]
CCCCCc1cccc(=O)o1 | -3.91%
COC(=O)c1ccccc1C(=O)O | -6.91%
CCCC(CC)c1ccccc1 (stereo not given) | -0.0888%
CC1(C)CC(OC(=O)CCCCCCCCC(=O)OC2CC(C)(C)NC(C)(C)C2)CC(C)(C)N1 | 11.9% [at 15.8 µM]
CCCCCCCCCCCCCCCCCCOCCO | -6.94% [at 15.8 µM]
CC1CCc2c(N3CCC(O)CC3)c(F)cc3c(=O)c(C(=O)O)cn1c23 (stereo not given) | 0.254% [at 35.3 µM]
CC1(C)[C@H]2CC[C@](C)(C2)[C@H]1O | 13.1%
[O]=[Mo](=[O])=[O] | 7.35% [at 15.8 µM]
CCCCCCCCCOC(=O)CCCCC(=O)OCCCCCCC | 2.05%
Fc1ccccc1 | -11.1%
Cc1ccc(N)cc1S(=O)(=O)O | -6.83%
O=C1CCC(=O)N1Cl | 1.26%
CCCCOCCOC(=O)COc1ccc(Cl)cc1Cl | -11.3%
CCCC(=O)Nc1ccc(OCC(O)CNC(C)C)c(C(C)=O)c1 (stereo not given) | 8.93% [at 35.3 µM]

Compound | activity change, negative = cytotoxicity
O=C(NCN1CCOCC1)c1cnccn1 | -17.8% [at 35.3 µM]
Cc1ccc2c(c1)C(=O)c1ccccc1C2=O | 5.52%
CCCCCCCCCOC(=O)c1ccccc1C(=O)OCCCCCCCCC | -16.4%
Cc1c(C(=O)c2c[nH]n(C)c2=O)ccc(S(C)(=O)=O)c1C1=NOCC1 | -15.5% [at 35.3 µM]
NCCOCCN | -0.183%
CC(C)Nc1ccccc1 | -5.29%
COC(=O)CCCCC(=O)O | -4.88%
CC1=NN(c2ccc(S(=O)(=O)O)cc2)C(=O)C1 | 22.3%
COS(=O)(=O)O | -0.654%
Cc1c(Cl)cccc1Cl | 6.84%
CCC(C(=O)OCCN1CCOC(c2ccccc2)C1C)c1ccccc1 (stereo not given) | -7.78% [at 35.3 µM]
C=CC/C=C/C | 1.51%
CCCCC1CCC(O)CC1 (stereo not given) | -4.1%
O=[N+]([O-])c1c(Cl)cc(Cl)cc1Cl | 0.286%
CCOC(=O)CC1(C)OCC(C)O1 (stereo not given) | 0.838%
CC(=O)N[C@@H](CO)C(=O)N[C@@H](CC(=O)O)C(=O)N[C@@H](CCCCN)C(=O)N1CCC[C@H]1C(=O)O (Ac-SDKP-OH) | 2.62% [at 35.3 µM]
O=C(O)[C@H](O)c1ccccc1 | 5.99% [at 35.3 µM]
C=CCCCCCCCC | 4.51%
CCC[C@@H]1C[C@@H](C(=O)N[C@@H]([C@H]2O[C@H](SC)[C@H](O)[C@@H](O)[C@H]2O)[C@@H](C)O)N(C)C1 | 2.65% [at 35.3 µM]
NCc1ccc(S(N)(=O)=O)cc1 | -10.4% [at 35.3 µM]
